Laboratory results as given in PubChem BioAssay (NCATS).
Values joined by “and” are separate entries in the source; they are usually repeats but may differ in a detail not shown here. Equal entries are not always repeated. Records with an inconclusive call do not appear. Active and inactive are the calls of the source. Unless noted, the call rests on the fitted dose curve; in most records, active means well fitted curve in the direction sought with a large enough effect; inconclusive means small, poorly fitted or top-dose-only effect, or another doubt; inactive means no such curve, though single readings can be large; an effect the other way counts as inactive or inconclusive.

Assays:
[1] = molecular target: Arylsulfatase A (Homo sapiens) (UniProt P15289); assay: qHTS screen for enhancers of Arylsulfatase A (ASA1): LOPAC Validation Assay (AID 720538); conditions: ASA enzyme activity, LOPAC qHTS enhancer assay; series mostly up to 57.5 µM
Chain of Arylsulfatase A (Homo sapiens) (P15289 whole entry, looked up): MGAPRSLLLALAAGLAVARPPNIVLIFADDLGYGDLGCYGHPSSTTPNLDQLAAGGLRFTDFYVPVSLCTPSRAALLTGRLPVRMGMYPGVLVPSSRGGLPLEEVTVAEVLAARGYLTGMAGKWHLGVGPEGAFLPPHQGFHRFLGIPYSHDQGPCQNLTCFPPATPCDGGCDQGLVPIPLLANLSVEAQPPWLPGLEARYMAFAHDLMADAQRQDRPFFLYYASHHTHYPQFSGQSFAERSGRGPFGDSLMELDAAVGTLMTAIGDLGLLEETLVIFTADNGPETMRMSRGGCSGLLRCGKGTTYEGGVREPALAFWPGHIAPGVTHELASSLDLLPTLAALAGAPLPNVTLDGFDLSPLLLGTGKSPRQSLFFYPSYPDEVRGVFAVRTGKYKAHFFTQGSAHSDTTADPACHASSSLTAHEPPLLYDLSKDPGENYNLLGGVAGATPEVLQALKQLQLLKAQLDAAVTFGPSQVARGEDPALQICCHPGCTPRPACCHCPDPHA
Outline: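 Cell-based enhancement test: residual ASA activity in SV40-transformed I179S patient fibroblasts is measured by pNCS turnover (0.5mM final, 14h, room temperature) following 48h compound incubation; higher fluorescence indicates activation.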

[2] = qHTS for compounds that reverse cellular toxicity of Amyloid beta (A-beta) peptide in yeast: LOPAC Validation Assay (AID 720559); conditions: yeast expressing A-beta; series mostly up to 46.1 µM;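 further: plate controls were DMSO for no effect and equimolar ferric chloride plus clioquinol rescue for full effect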
Outline: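 Here, A-beta-toxic yeast grow with test compounds at 30 C for 48 hr before optical density at 600 nm is recorded; data are normalized against DMSO and the FeCl3-clioquinol control.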

[3] = qHTS for Activators of Parkin Expression: LOPAC Validation Assay (NLuc Reporter) (AID 720572); conditions: Parkin promoter NanoLuc reporter cells, luminescence, percent of positive control, DMSO as zero; series mostly up to 46.1 µM
Outline: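 NLuc signal, read 10 min after reagent and following a prior FLuc read, is normalized to DMSO (0) and positive controls (100%). Cells: neuronal Parkin-promoter coincidence reporter line; compounds tested 7-point, 24 h, 37 C, 5% CO2.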

[4] = qHTS for Activators of Parkin Expression: LOPAC Validation Assay (FLuc Reporter) (AID 720573); conditions: Cell line, PRKN promoter firefly luciferase reporter; series mostly up to 46.1 µM
Outline: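 Readout is FLuc luminescence from neuronal reporter cells (Parkin promoter, FLuc plus NLuc) after 24 h compound exposure in dose response. Values normalized to neutral DMSO and positive-control compounds.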

[5] = molecular target: Hexokinase-4 (Homo sapiens) + Glucokinase regulatory protein (Homo sapiens) (UniProt P35557+Q14397); assay: qHTS assay for inhibitors of recombinant human GCK-GKRP interaction: Diaphorase-coupled assay (AID 743205); conditions: G6PDH/diaphorase resorufin fluorescence; series mostly up to 57.5 µM
Chain of Hexokinase-4 (Homo sapiens) + Glucokinase regulatory protein (Homo sapiens) (P35557 whole entry, looked up): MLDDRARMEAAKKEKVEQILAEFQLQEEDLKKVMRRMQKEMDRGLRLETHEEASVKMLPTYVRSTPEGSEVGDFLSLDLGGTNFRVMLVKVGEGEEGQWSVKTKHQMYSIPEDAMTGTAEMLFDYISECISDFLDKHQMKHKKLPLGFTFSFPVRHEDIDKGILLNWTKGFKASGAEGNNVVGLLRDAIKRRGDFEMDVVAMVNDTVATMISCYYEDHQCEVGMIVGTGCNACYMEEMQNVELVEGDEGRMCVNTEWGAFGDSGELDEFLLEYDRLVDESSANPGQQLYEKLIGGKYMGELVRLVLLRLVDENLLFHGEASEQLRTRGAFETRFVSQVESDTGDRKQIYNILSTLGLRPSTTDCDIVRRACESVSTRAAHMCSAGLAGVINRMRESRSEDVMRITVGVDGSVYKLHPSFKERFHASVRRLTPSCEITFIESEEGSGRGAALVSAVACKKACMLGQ
Chain of Hexokinase-4 (Homo sapiens) + Glucokinase regulatory protein (Homo sapiens) (Q14397 whole entry, looked up): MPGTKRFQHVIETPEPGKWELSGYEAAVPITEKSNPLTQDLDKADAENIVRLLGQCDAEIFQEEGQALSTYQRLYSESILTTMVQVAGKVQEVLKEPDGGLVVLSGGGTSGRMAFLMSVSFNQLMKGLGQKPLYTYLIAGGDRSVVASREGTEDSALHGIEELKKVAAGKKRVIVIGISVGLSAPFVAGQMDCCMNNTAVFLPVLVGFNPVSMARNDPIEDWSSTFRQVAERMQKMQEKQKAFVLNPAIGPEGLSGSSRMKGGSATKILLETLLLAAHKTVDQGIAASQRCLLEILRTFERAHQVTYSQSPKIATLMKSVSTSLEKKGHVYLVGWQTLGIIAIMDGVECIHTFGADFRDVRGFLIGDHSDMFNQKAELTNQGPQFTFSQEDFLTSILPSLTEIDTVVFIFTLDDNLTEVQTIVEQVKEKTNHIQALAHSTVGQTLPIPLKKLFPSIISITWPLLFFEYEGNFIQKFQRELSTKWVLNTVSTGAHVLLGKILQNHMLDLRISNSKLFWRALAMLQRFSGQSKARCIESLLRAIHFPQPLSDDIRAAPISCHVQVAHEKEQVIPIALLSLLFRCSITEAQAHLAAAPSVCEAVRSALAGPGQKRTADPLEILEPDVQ
Outline: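 Signal derives from resorufin generated by diaphorase, linked to GCK turnover of glucose (5 mM) and ATP (0.4 mM). Enzyme complex was added after a 20-minute compound preincubation and monitored for 30 minutes.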

[6] = qHTS assay for small molecule agonists of the antioxidant response element (ARE) signaling pathway measured by Nrf2-dependant transcriptional activity (AID 720636; active means well fitted curve in the direction sought with a large enough effect in the repeat runs; an effect the other way counts as inactive or inconclusive;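 further: HepG2 cells with an ARE-driven luciferase reporter; % of control where 0% means no effect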); conditions: ARE-luc HepG2, Nrf2 luciferase reporter, 16 h; series mostly up to 92.4 µM
Outline: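 Attachment 6 hr at 37 C, then compound versus DMSO vehicle for 16 hr in ARE-luc HepG2 cells (1% dialyzed FBS); luminescence recorded 30 min after ONE-Glo addition at room temperature.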

[7] = qHTS assay for small molecule agonists of the antioxidant response element (ARE) signaling pathway measured by Nrf2-dependant transcriptional activity - cell viability counter screen (AID 720653; active means well fitted curve in the direction sought with a large enough effect in the repeat runs; an effect the other way counts as inactive or inconclusive; further: on the % scale 0 is the no-effect control and ±100 the full control effect); conditions: ARE-bla HepG2 viability, CellTiter-Glo ATP luminescence, 16 h; max response: hits give low values
Outline: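 ARE-bla HepG2 cells treated with compounds for 16 h at 37C; this counter screen measures viability as intracellular ATP by CellTiter-Glo luminescence after 30 min at room temperature.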

COc1cc2nc(N(C)CCCNC(=O)C3CCCO3)nc(N)c2cc1OC (centres undefined)
inactive: Potency [1] | outcome [2] | outcome [3] | Potency [4] | Potency [5]

COc1ccc2c(c1)c(CC(=O)O)c(C)n2C(=O)c1ccc(Cl)cc1
inactive: Potency [1] | outcome [2] | Potency [4] | outcome [6] | max response [7] 1.73% and -1.81%

CC(C)NCC(O)COc1ccc(CCOCC2CC2)cc1 (centres undefined)
inactive: outcome [2] | outcome [3] | Potency [4]

COc1ccc(C2CNC(=O)C2)cc1OC1CCCC1 (centres undefined)
inactive: outcome [2] | outcome [3] | Potency [4] | Potency [5]

CCC1(C)CC(=O)NC1=O (centres undefined)
inactive: outcome [2] | outcome [3] | Potency [4] | Potency [5]

C[C@H]1c2cccc(O)c2C(O)=C2C(=O)[C@]3(O)C(O)=C(C(N)=O)C(=O)[C@@H](N(C)C)[C@@H]3[C@@H](O)[C@@H]21
inactive: Potency [1] | outcome [2] | outcome [3] | Potency [4] | Potency [5]

Clc1ccccc1C(c1ccccc1)(c1ccccc1)n1ccnc1
inactive: Potency [1] | outcome [2] | outcome [3] | Potency [4] | Potency [5]

OCCN1CCN(CCCN2c3ccccc3Sc3ccc(C(F)(F)F)cc32)CC1
inactive: outcome [2] | outcome [3] | Potency [4]

CN1C2CCC1CC(OC(=O)C(CO)c1ccccc1)C2 (centres undefined)
inactive: outcome [2] | outcome [3] | Potency [4] | Potency [5]

Cc1cc(C(C)(C)C)c(O)c(C)c1CC1=NCCN1
inactive: Potency [1] | outcome [2] | outcome [3] | Potency [4] | Potency [5]

CN1CCC(=C2c3ccccc3CC(=O)c3sccc32)CC1
inactive: outcome [2] | outcome [3] | Potency [4]

NC12CC3CC(CC(C3)C1)C2
inactive: Potency [1] | outcome [2] | outcome [3] | Potency [4] | Potency [5]

CCCNCC(O)COc1ccccc1C(=O)CCc1ccccc1 (centres undefined)
inactive: Potency [1] | outcome [2] | outcome [3] | Potency [4] | Potency [5]

Cn1c(=O)c2[nH]cnc2n(C)c1=O
inactive: outcome [2] | outcome [3] | Potency [4] | outcome [6] | max response [7] 0.323%

CN1CCN2c3ccccc3Cc3ccccc3C2C1 (centres undefined)
inactive: outcome [2] | outcome [3] | Potency [4] | Potency [5]

CCOC(=O)Nc1ccc(NCc2ccc(F)cc2)nc1N
inactive: outcome [2] | outcome [3] | Potency [4]

COc1ccccc1OCCNCC(O)COc1cccc2[nH]c3ccccc3c12 (centres undefined)
inactive: outcome [2] | outcome [3] | Potency [4] | Potency [5]

O=C(C1CCCCC1)N1CC(=O)N2CCc3ccccc3C2C1 (centres undefined)
inactive: outcome [2]

COc1ccccc1OCC(O)CN1CCN(CC(=O)Nc2c(C)cccc2C)CC1 (centres undefined)
inactive: outcome [2] | outcome [3] | Potency [4] | Potency [5]

Cc1cnc(C(=O)NCCc2ccc(S(=O)(=O)NC(=O)NC3CCCCC3)cc2)cn1
inactive: Potency [1] | outcome [2] | outcome [3] | Potency [4] | Potency [5]

O=C(c1ccc(F)cc1)C1CCN(CCn2c(=O)[nH]c3ccccc3c2=O)CC1
inactive: outcome [2] | outcome [3] | Potency [4] | Potency [5]

CNCCCC12CCC(c3ccccc31)c1ccccc12
inactive: Potency [1] | outcome [2] | outcome [3] | Potency [4] | Potency [5]

Clc1ccc2nsnc2c1NC1=NCCN1
inactive: outcome [2] | outcome [3] | Potency [4] | Potency [5]

CCCCc1oc2ccccc2c1C(=O)c1cc(I)c(OCCN(CC)CC)c(I)c1
inactive: outcome [2] | outcome [3] | Potency [4] | Potency [5]

NCCc1cnc[nH]1
inactive: Potency [1] | outcome [2] | outcome [3] | Potency [4] | Potency [5]
